Bioassay records (PubChem BioAssay)
AmpC no deterg = qHTS Inhibitors of AmpC Beta-Lactamase (assay without detergent). P00811. AmpC nitrocefin hydrolysis, absorbance 480 nm, 0.0001% Triton. Potency, µM (highest dose often 57.1 µM), for the others: top-dose activity change, negative = inhibition, most hits filed as inhibitors. hit rate 0.52% among 330,000. AID 485341, 2010;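 further: plate controls were no compound for no effect and no enzyme for full effect; nearly all actives have a fitted effect of over 20% in size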
Target sequence (P00811 whole entry, looked up): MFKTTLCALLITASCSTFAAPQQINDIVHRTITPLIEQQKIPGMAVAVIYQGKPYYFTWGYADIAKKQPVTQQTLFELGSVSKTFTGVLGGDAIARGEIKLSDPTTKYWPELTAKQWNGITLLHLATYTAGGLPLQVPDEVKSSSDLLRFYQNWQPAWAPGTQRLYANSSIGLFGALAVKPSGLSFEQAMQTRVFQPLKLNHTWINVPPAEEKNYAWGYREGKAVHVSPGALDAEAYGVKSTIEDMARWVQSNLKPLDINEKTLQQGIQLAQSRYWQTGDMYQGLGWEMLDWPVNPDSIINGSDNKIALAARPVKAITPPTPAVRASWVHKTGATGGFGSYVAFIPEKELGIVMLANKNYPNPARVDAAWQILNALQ
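AmpC (5.3 nM in the dispensed reagent) in 20 mM phosphate pH 7.0 with 0.01% (detergent screen) or 0.0001% Triton X-100 was preincubated with compounds for 15 min at room temperature. Nitrocefin was then added from an 800 uM solution, and hydrolysis was followed at 480 nm.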
HCV inhibitor = qHTS Assay for Inhibitors of Hepatitis C Virus (HCV). Huh7.5.1 HCVcc-Cre infection, luciferase reporter, 44 h. Potency, µM (titrated, usually from 41.8 µM), inactives show top-dose activity change, negative = inhibition, hits mostly inhibitors. hit rate 3.4% among 340,000
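Whole-lifecycle infectious HCVcc-Cre system; cells 1,000/well, compound then virus (~0.5 moi) added 4 h after plating, 44 h culture. Luciferase read 15 sec following 15 min substrate incubation, room temp.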
AmpC inh detg = qHTS Inhibitors of AmpC Beta-Lactamase (assay with detergent); hit rate 0.041% among 370,000; AID 485294, 2010; AmpC hydrolysis of nitrocefin, absorbance 480 nm, 0.01% Triton; Potency, µM (highest dose often 114 µM), for inactives: at the top dose activity change, negative = inhibition, actives largely listed as inhibitors;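 further: 0% = no-compound wells and -100% = no-enzyme wells; nearly all actives have a fitted effect of over 25% in size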
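20 mM phosphate pH 7.0 + 0.01% (detergent screen) or 0.0001% Triton X-100; 5.3 nM AmpC reagent; cpd preinc 15 min RT; nitrocefin (800 uM stock) to start; A480 q20 s × 4 min; Activity was normalised to no-enzyme and no-compound control wells.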
Pf growth 48h = Primary qHTS for delayed death inhibitors of the malarial parasite plastid, 48 hour incubation; hit rate 5.9% among 310,000; Potency, µM (titrated, usually from 28.7 µM), for the others: at the top dose activity change, negative = inhibition, most hits filed as inhibitors; P. falciparum luciferase growth in erythrocytes, 48 h; AID 504832, 2011
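Compounds are pin-transferred into medium, infected erythrocytes (2% hematocrit, 0.1% parasitemia final) are added, and plates sit one parasite generation at 37 C in 5% CO2. Detection reagent is then added and luminescence measured.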
Pf growth 96h = Primary qHTS for delayed death inhibitors of the malarial parasite plastid, 96 hour incubation. AID 504834, 2011. hit rate 6.9% among 320,000. P. falciparum luciferase reporter growth, 96 h. Potency, µM (top dose mostly 28.7 µM), for the others: at the top dose activity change, negative = inhibition, hits mostly inhibitors
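Compounds incubated with erythrocytes infected by luciferase-expressing P. falciparum (2% hematocrit, 0.05% parasitemia final) for 96 hours, 37 C in 5% CO2. Growth inhibition scored as decreased luciferase luminescence.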
AMA1-RON2 inh = qHTS for Inhibitors of AMA1-RON; Towards Development of Antimalarial Drug Lead: Primary Screen; AlphaScreen AMA1-biotinylated RON2 peptide binding; Potency, µM (doses to about 58.2 µM), for the others: at the top dose activity change, negative = inhibition, hits mostly inhibitors; hit rate 0.2% among 360,000;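 further: 0% = vehicle wells and -100% = peptide control; nearly all actives have a fitted effect of over 45% in size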
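AMA1 (3D7) with his tag at 25 nM final met compounds first, then biotinylated RON2 peptide at 25 nM; detection used donor plus acceptor beads, 10 µg/mL apiece, read by AlphaScreen after 30 min at room temperature.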
An asterisk follows results filed as active; [ ] = another dose, or the depositor's remark. Shown are actives, neighbours in structure and some others; about 11% of the full set was active somewhere. The call rests on the fitted dose curve; in most records, active means well fitted curve in the direction sought with a large enough effect; inconclusive means small, poorly fitted or top-dose-only effect, or another doubt; inactive means no such curve, though single readings can be large; an effect the other way counts as inactive or inconclusive. Unless noted, on the % scale 0 is the no-effect control and ±100 the full control effect; potency means the concentration at half of the fitted maximal effect.

For Cc1ccc(C=Cc2ccccn2)cc1 the results were AMA1-RON2 inh 0%.
Screening COc1ccc(OC)c(NC(=O)c2cn3c4c(ccc(Cl)c4c2=O)OC(C)C3)c1 (configuration not stated) returned AmpC inh detg 16%.
For COc1ccc(CN2CCC(CNS(=O)(=O)c3cccc(C(F)(F)F)c3)CC2)cc1 the results were AmpC no deterg 33%, HCV inhibitor 11µM*, AmpC inh detg -9%, Pf growth 48h -8%, Pf growth 96h 3% and AMA1-RON2 inh -18%.
COc1cccc(C(=O)NNC(=O)Cc2ccc(Cl)cc2)c1 was read as AmpC no deterg -19%, HCV inhibitor -4%, AmpC inh detg inconclusive, Pf growth 48h 5%, Pf growth 96h 2.9µM* and AMA1-RON2 inh 89%.
For CCOc1ccccc1NC(=O)C1CCCN(S(=O)(=O)c2cccc3cccnc23)C1 (configuration not stated) the results were AmpC no deterg 5.6µM*, HCV inhibitor 3%, AmpC inh detg -4%, Pf growth 48h inconclusive, Pf growth 96h inconclusive and AMA1-RON2 inh 1%.
COc1cc(NC(=O)CN2C(=O)COc3ccc(S(=O)(=O)N4CCCCC4)cc32)cc(OC)c1 was read as AmpC no deterg -31%, HCV inhibitor 17%, AmpC inh detg 0%, Pf growth 48h inconclusive, Pf growth 96h 10µM* and AMA1-RON2 inh -11%.
`CCc1ccc(CNC(=O)CSc2cc(=O)n(CC)c3ccccc23)cc1` gave AmpC inh detg 4%.
CCn1c(-c2ccccn2)nc2cc(S(=O)(=O)N(C)C)ccc21 was read as AmpC no deterg -2%, HCV inhibitor 12%, AmpC inh detg -6%, Pf growth 48h 46%, Pf growth 96h 43% and AMA1-RON2 inh 46%.
CCc1cccc(CC)c1N(COC)C(=O)Cn1c(C)nc2ccccc21 was read as AmpC inh detg -3%.
Screening Cc1cc(C)c(NC(=O)C(C)n2nc(C)c3sc4ccccc4c3c2=O)c(C)c1 (configuration not stated) returned AmpC inh detg 3%.
O=C(CCc1ccccc1)NC(c1cccs1)c1cc(Cl)c2cccnc2c1O (configuration not stated) was read as AmpC no deterg -33%, HCV inhibitor 1µM*, AmpC inh detg 7%, Pf growth 48h 0.41µM*, Pf growth 96h 10% and AMA1-RON2 inh 97%.
CCOc1cc(Br)c(COc2ccc(C)nc2[N+](=O)[O-])cc1OCC was read as AmpC no deterg 53%, HCV inhibitor 8.9µM*, AmpC inh detg 1%, Pf growth 48h inconclusive, Pf growth 96h inconclusive and AMA1-RON2 inh -22%.
For COc1ccc(-n2c(-c3cccc(F)c3)nc3c(cnn3-c3ccc(C)cc3)c2=O)cc1 the results were AmpC inh detg 2%.
For CC(c1ccccc1F)n1cc(C(=O)NCc2ccncc2)nn1 (configuration not stated) the results were AmpC no deterg -12%, HCV inhibitor 5%, AmpC inh detg -5%, Pf growth 48h -2%, Pf growth 96h 0.52µM* and AMA1-RON2 inh -15%.
For CCN1CCN(c2oc(-c3ccccc3C)nc2S(=O)(=O)c2ccccc2)CC1 the results were AmpC no deterg 247%, HCV inhibitor -13%, AmpC inh detg 9%, Pf growth 48h inconclusive, Pf growth 96h 9.3µM* and AMA1-RON2 inh inconclusive.
For CC1CCC(N2CC(=O)N(C3CCCC3)C(c3ccc(Cl)cc3)C2=O)CC1 (configuration not stated) the results were AmpC inh detg -5%.
For CCOc1ccc(-c2nc(C)c(C(C)=O)n2O)cc1 the results were AmpC no deterg -32%, HCV inhibitor -4%, AmpC inh detg 0%, Pf growth 48h 27% and AMA1-RON2 inh 3%.
Screening O=C(NNc1nc(-c2ccccc2)cs1)c1ccc(F)cc1 returned AmpC no deterg -38%, HCV inhibitor -19%, AmpC inh detg -21%, Pf growth 48h 12µM*, Pf growth 96h 9.3µM* and AMA1-RON2 inh 80%.
O=C(CC1S/C(=N/N=C/c2c[nH]c3ccc(OCc4ccccc4)cc23)NC1=O)Nc1ccccc1 (configuration not stated) was read as AmpC no deterg 5µM*, HCV inhibitor 14%, AmpC inh detg inconclusive, Pf growth 48h 18%, Pf growth 96h 12µM* and AMA1-RON2 inh -8%[2.32 µM].
For Cc1c(CCOC(=O)C2C3CC4CC(C3)CC2C4)sc[n+]1CC(=O)c1ccc(Br)cc1 (configuration not stated) the results were AmpC no deterg 127%, HCV inhibitor inconclusive, AmpC inh detg -1%, Pf growth 48h inconclusive, Pf growth 96h inconclusive and AMA1-RON2 inh -8%.
Screening O=C(NCCn1cc(SCc2ccccc2)c2ccccc21)c1ccccc1F returned AmpC no deterg -26%, HCV inhibitor 11µM*, AmpC inh detg -8%, Pf growth 48h inconclusive, Pf growth 96h inconclusive and AMA1-RON2 inh -4%.
Screening COCCCNC(=O)c1oc2c(c1C)-c1nn(Cc3cccc(Cl)c3)cc1CC2 returned AmpC inh detg 2%.
CC(C)(C)C(=O)Cn1c(=N)n(Cc2ccccc2)c2ccccc21 was read as AmpC no deterg -2%, HCV inhibitor inconclusive, AmpC inh detg -3%, Pf growth 48h 13µM*, Pf growth 96h inconclusive and AMA1-RON2 inh 25%.
For CCCCCCCN(C(=O)CCl)c1cccc(C)c1 the results were AmpC no deterg -12%, HCV inhibitor 13µM*, AmpC inh detg -9%, Pf growth 48h -14%, Pf growth 96h inconclusive and AMA1-RON2 inh 38%.
Screening COc1ccc([C@]23Cc4cc(OC)c(OC)cc4C(O2)c2c(cc(-c4ccccc4)oc2=O)O3)cc1 returned AmpC no deterg -18%[11.4 µM], AmpC inh detg -9%[22.9 µM], Pf growth 48h inconclusive and Pf growth 96h inconclusive.
